Source: the supplement of paper PMC11417369
Over roughly 25,000 sequences, “ln(normalized median fluorescence intensity)” has its median near 9.3; the highest 2% begin near 10. This excerpt belongs to a sample that is enriched for the highest values.

test system: PF3D7_0420300 AP2 domain 1 (GST-tagged); test: gcPBM binding intensity (ln(normalized median fluorescence intensity)); higher = stronger DNA binding
In short: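 Plasmodium falciparum DNA-binding domains carrying a GST tag were expressed in E. coli and applied for 1 h, at about 25 μg on average, to an Agilent 4 × 180k array. The array held primer-extended double-stranded 36-bp intergenic genomic probes together with negative controls, and binding took place in 1× PBS with 1% milk, 0.2 mg/ml BSA, 0.5% salmon testes DNA and 0.03% Triton X-100. An Alexa488 anti-GST antibody detected bound protein, and the array was scanned at 488 nm. Binding intensity is taken as the highest Masliner-normalised natural-log median intensity across replicate spots of either probe orientation.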

Row | Sequence | gcPBM binding intensity (ln)
1 | CATTCAAACAAAAAAAGTACTCATCACATAATATAT [XGTACX_site1251] | 9.44
2 | CACAGACACGGACACACACACACACCGATATATATA [CACACA_site4353] | 10.3
3 | TAATATTATTATTTTACACACTTTTTTCCTTTTATC [CACACA_site2457] | 9.45
4 | AAAAAAAAAAAAAACACACATACATACATACATATA [CACACA_site4121] | 9.74
5 | AAAAATCATTTAAGAACACACAAATATTTCCATTAA [CACACA_site1488] | 9.35
6 | CATATAAAAATGTGCACACACACACCGATATATATT [CACACA_site4940] | 10.1
7 | TATACATATATATACACACACACATATATATATATA [CACACA_site1299] | 9.95
8 | AAATAATTTGTTGACACACACACACCCATACATATA [CACACA_site2285] | 10.2
9 | AAAATTAAAAATAACACACACATATTTATATTTATA [CACACA_site7329] | 9.75
10 | AAAAAAAAAAAAGAAACACACACATATATATATATA [CACACA_site8525] | 9.69
11 | TTAATATAAGCAAATACACACACACCGATATATATA [CACACA_site9269] | 10.2
12 | AGGAGACTTAAAAAAAGTACAAAAAAAAAAAAAAGC [XGTACX_site1576] | 9.65
13 | CATACATACATACATACACACATACCTATATTTATA [CACACA_site6769] | 9.79
14 | AAGGGAAAATAATAAAAGAAAAAGAAAAAAAAAAAA [CACACA_negctrl_site1518] | 9.21
15 | CCCACTAAAAAACACACACACACACCCATATATATA [CACACA_site6140] | 10.2
16 | ATTTACATAATAAAATGTACATTTATAAATATTATA [XGTACX_site1901] | 9.13
17 | ATATAAGTATATCTATGTACATACAATATAAATGTA [XGTACX_site2153] | 9.09
18 | ATTTTTTTTTTTTTTTTGGGGGGGTATACTTTTAAA [CACACA_negctrl_site1020] | 10.8
19 | ATCCTACTATGTTATACACACAATTACTTTTTTCTC [CACACA_site3712] | 9.86
20 | AAATATAAATGGTAATACACATACACACACACATAC [XGTACX_negctrl_site459] | 10.2
21 | CATACATACAAACACACACACACACCGATATATATA [CACACA_site8952] | 10.3
22 | TAAAAAAGAAAATATATACACACCAAAAAAAAAAAA [CACACA_site3146] | 9.66
23 | AATACAATTTATAACACACACACAATAATACATATA [CACACA_site1252] | 10.2

Row | Sequence | gcPBM binding intensity (ln)
24 | AGAAAAAACAAAAGAGAAATGAAAAAAAAAAAAAAA [XGTACX_negctrl_site482] | 8.87
25 | AGTAACTAATTAAATGCATGTCGATATATATTATAT [TGCATGCA_site1038] | 9.35
26 | TTTCTTATATAAGTGTACTAAAATATATATATGCAA [GTGCAC_negctrl_site546] | 9
27 | TGTATTAACAAAAAGGTGCGGATATATATAAAAAAT [GTGCAC_site9473] | 9.61
28 | CACATATAAATATTAACACACATAATGAGTTATATA [CACACA_site7316] | 9.33
29 | TATTATCTCTTATGAACACACATTTTTATTTTCAAA [CACACA_site3353] | 9.31
30 | TACAATCTAAAATACACACACACAAACATATATTTA [CACACA_site3702] | 10.2
31 | ATACTAAATGAACACACACACATATAGATTTATAAC [CACACA_site6200] | 10.2
32 | ACCATATAAATAAACACACACACACGGATATAAATA [CACACA_site7157] | 10.1
33 | AAGTAAAAAAATAGCACACACACAAAAACACCCACA [CACACA_site1291] | 10
34 | ATTGGACTATAAATAGGTACACATATATATATATAT [XGTACX_site7562] | 9.59
35 | GGTCTTTTCAACACACGTACATAAAAATATTATACA [XGTACX_site5360] | 9.47
36 | CCATAAAAAGGATACACACACACACCGACATATATA [CACACA_site4653] | 10.2
37 | TATATATATAAACACACACACACACCCAAGCGTAGC [CACACA_site4210] | 10.1
38 | TATATTTAATTATTATGTACTTATAATTTTTGAAAG [XGTACX_site8548] | 8.95
39 | AGCAGTCGACAGGACAGTACACAGTAGCCAGGAAAT [XGTACX_site4929] | 9.32
40 | AAAATTAAAATATATACACACATATATATATTAAAT [CACACA_site4419] | 9.57
41 | AAAAAAAGTTATATTACACACTTTATTCGTTAACTT [CACACA_site3013] | 9.47
42 | CCAACATGCCCACGCACACACAAAAAAAGCATGCAT [CACACA_site4217] | 9.58
43 | TCAAATTTAATCATAACACACATTCACATATGAATT [CACACA_site3199] | 9.16
44 | AAAAAAAAAAAACACACACACAAATACAAATGGTAA [CACACA_site1720] | 10.1
45 | CTTGTATATAAACACACACACACTTTCTTTTTTTAA [CACACA_site8602] | 9.91
46 | AAAAAAAAAAAACATACACACAAATAAATACATACA [CACACA_site6073] | 9.9

Row | Sequence | gcPBM binding intensity (ln)
47 | TATATATATTTATGCACACAAAATATATTATATAAT [CACACA_site5955] | 9.27
48 | GGCATACACAGACACACACACACACCCACATATATA [CACACA_site591] | 10.3
49 | TATATAAAAATATACACACACAAATGTATATATATA [CACACA_site220] | 9.68
50 | GTATAATAGAAACACACACACACACCCAAAAAAAAA [CACACA_site2010] | 10.3
51 | AAAAAAAAAAATATCACACACACATAAATATAAACA [CACACA_site7138] | 10.1
52 | ATTAAAAAAGAATATACACACCAAAACTGTTTGTTA [CACACA_site4687] | 9.21
53 | TATACATATACATATACACACACACCCATAAATAAA [CACACA_site8372] | 9.99
54 | CATATACACCAACACACACACACACCCACAAAAAAA [CACACA_site496] | 10.2
55 | ATAAAAACATAAAAATGTACATATATATATATATAT [XGTACX_site7165] | 9.23
56 | CATACAGACGAACACACACACATATAAATATAAATA [CACACA_site6443] | 9.91
57 | AATACAGACAGACACACACACAAAATAAAATACAAA [CACACA_site245] | 10.1
58 | TATATATATGTATATGTGCACAGTTTTCTTATTAAA [GTGCAC_site9990] | 9.24
59 | ATATATATATATATATGTACATATTCACTTATATTT [XGTACX_site5324] | 9.18
60 | ATTCACTAAAAAATTGCATGCAATAAATTTTTTTTT [TGCATGCA_site962] | 8.91
61 | AACTTGTATTTATACACACACACACTGTCTTTTTTT [CACACA_site7009] | 10.3
62 | TATATACAAAAAATATGTACATATATATATATATAT [XGTACX_site3497] | 9.21
63 | ACGTTTGATACACATAAAGTTTTCCTTTGAATGTAC [CACACA_negctrl_site106] | 9.26
64 | TCATAGTAGAAACACACACACACACCCATATATATA [CACACA_site1737] | 10.2
65 | AATGTGTATATATATACACACACATATATATATTTT [CACACA_site8596] | 9.75
66 | TATATATAAAAACACACACACACACCCTATAATTAT [CACACA_site4063] | 10.3
67 | TACATATACAGACACACACACACACCCCCACAAAAA [CACACA_site495] | 10.3
68 | AATACACGCAGACACACACACAAAAAAAAAAAAAAA [CACACA_site6384] | 9.61
69 | TTGATTTATATTTAATGTACATTTTTACAGAAAATT [XGTACX_site2747] | 8.93

Row | Sequence | gcPBM binding intensity (ln)
70 | ATAAAATATTTTTGAACATGCAGGTAAAAAATAAAA [TGCATGCA_site1019] | 9.27
71 | ATACTAAAGAAACACACACACATATATATATAGAAT [CACACA_site100] | 10.3
72 | ATATCATTTTCCTGCACACATAAATTTATATAATAT [CACACA_site1048] | 9.76
73 | CACCCACACCAACACACACACATATATATATATATA [CACACA_site362] | 10.1
74 | ACAATAAACATATATACACACACAAAAAAAAAAACA [CACACA_site8033] | 10.3
75 | ATAATACAATTTATAACACACACACTATAATACATA [CACACA_site8338] | 9.97
76 | TGACATAATGTGTGTAGTACATATATCGTTATTTGA [XGTACX_site5152] | 9.46
77 | TAACACATAAATAAATATATACATATATATAAAATA [CACACA_negctrl_site375] | 9.36
78 | TATACGCATATATACACACACATATATATATATATA [CACACA_site3416] | 9.66
79 | TTTCCCATAGGAAAAACACACATATATTATATATAA [CACACA_site1981] | 9.12
80 | AACACATACAAACACACACACAAAAAAAAAAAAAAA [CACACA_site393] | 9.78
81 | AAATATATACTACCGATGCACTAAATATAAACACAT [GTGCAC_site9777] | 9.67
82 | ACATGTAAATTTACATGTACATGTAACACTTAATAT [XGTACX_site4575] | 9.39
83 | TATATATATATTTTAACACACACATATATATATTTA [CACACA_site8892] | 9.63
84 | AGAAATATATCTATTTGTCCGTATATTCATATTTAT [XGTACX_site8427] | 9.4
85 | TGTAGATATTATATATGTACGCATATGAAATATATA [XGTACX_site1586] | 9.09
86 | AAATAAATAATATGTAAACACACAAAAAATAAAAAT [CACACA_site8307] | 9.72
87 | TATAAAAATAAGCACACACACAAATATATATTTATT [CACACA_site922] | 10.1
88 | TATATATATATATACACACACACACCGATATATATA [CACACA_site8813] | 10.2
89 | ATTTACATTCACTTATGTACTTATATAATTTTATTT [XGTACX_site8150] | 9.54
